Source: PubChem BioAssay (The Scripps Research Institute Molecular Screening Center)
FBW7 act – FBW7 E3 ligase activators, primary screen, biochemical, AlphaScreen, human. normalized activity (activation), % at 26.1 µM. AID 1259310, 2017. actives 0.13% (n = 650,000). AlphaScreen FBW7–phospho-cyclin E peptide binding, activator screen; in the data active means normalized activity above about 1.9%;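 further: purified mutant Fbw7 with reduced substrate affinity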
GPR151 ag – activators of human GPR151, primary screen, cell-based, PathHunter beta-arrestin, luminescence; G-protein coupled receptor 151 (Homo sapiens), Q8TDV0; PathHunter beta-arrestin GPR151 cells; activation, % at 11.2 µM; actives 1% (n = 650,000); AID 1508602, 2020; in the data active means activation above about 4.9%
TEAD-YAP inh – TEAD-YAP interaction inhibition, primary screen, TEAD-YAP interaction inhibitor project, luminescence, HEK-TIYL cells. TEAD-Gal4/YAP UAS-luciferase luminescence. inhibition, % at 9.12 µM. actives 1.4% (n = 640,000). AID 1259422, 2018; in the data active means inhibition above about 32%
MITF inh – MITF inhibitors, primary screen, biochemical, AlphaScreen, human; Microphthalmia-associated transcription factor (Homo sapiens), O75030; AlphaScreen MITF homodimerization, bead proximity signal; inhibition, % at 2.6 µM; actives 0.91% (n = 650,000); in the data active means inhibition above about 50%
GPR151 conf act – GPR151 activators, triplicate retest, confirmation, cell-based, PathHunter beta-arrestin, luminescence | 6,700 tested, under 10 active | shares compounds with GPR151 ag | activation, % at 11.2 µM | AID 1508609, 2020 | GPR151 PathHunter beta-arrestin cells, 90 min; % of EA-reagent control over plate median;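 active means mean percent activation across replicates above the confirmation screen cutoff of 4.91%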
GPR119 ag – GPR119 activators in beta-arrestin cells, counter-screen for GPR151 activator project, cell-based, PathHunter beta-arrestin, luminescence, triplicate; shares compounds with GPR151 ag; 90 min; 0 = compound-well median, 100 = enzyme-acceptor control; activation, % at 11.2 µM; actives 0.3% (n = 6,700);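 active means mean percent activation in the counterscreen above 29.09%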;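 further: counterscreen on off-target GPR119 to flag nonselective hits from the GPR151 activator screen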
Target sequence (Q8TDV5 whole entry, looked up): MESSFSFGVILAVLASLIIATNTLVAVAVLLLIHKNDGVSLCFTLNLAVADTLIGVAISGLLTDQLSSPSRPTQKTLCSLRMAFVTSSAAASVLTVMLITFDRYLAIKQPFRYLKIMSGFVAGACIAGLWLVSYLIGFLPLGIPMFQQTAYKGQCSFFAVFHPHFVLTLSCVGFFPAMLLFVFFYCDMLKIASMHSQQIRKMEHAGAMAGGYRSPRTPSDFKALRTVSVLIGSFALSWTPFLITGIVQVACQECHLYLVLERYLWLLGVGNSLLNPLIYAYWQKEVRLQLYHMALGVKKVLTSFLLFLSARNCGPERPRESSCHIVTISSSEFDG
Hits are given with their value; – = inactive; · = no result shown; ! = not confirmed by another sample. This is a sample that favours compounds with a hit; in the whole collection about 3.5% have one here.

SMILES	FBW7 act	GPR151 ag	TEAD-YAP inh	MITF inh	GPR151 conf act	GPR119 ag
CN(CC(=O)c1ccc2cc[nH]c2c1)Cc1ccccc1	–	5.3	–	–	–	–
COc1cccc2sc(N3CCN(C(=O)C4CCN(S(C)(=O)=O)CC4)CC3)nc12	–	–	–	–	·	·
CCN1CCCC1CNC(=O)NC1CC(=O)N(c2ccc(C)c(C)c2)C1 (stereo unspecified)	–	7.0	–	–	–	–
COc1cc2c(cc1OC)C(COc1ccc(F)cc1)NCC2 (stereo unspecified)	–	7.1	–	–	–	–
O=S(=O)(c1ccccc1)N1CCN(Cc2ccco2)CC1	–	–	–	–	·	·
O=C(c1ccc2cc[nH]c2c1)N1CCN(C(=O)C(c2ccccc2)c2ccccc2)CC1	–	5.6	–	–	–	–
NC(=O)c1c(NC(=O)C2CC2c2ccccc2)sc2c1CCCC2 (stereo unspecified)	–	–	–	–	·	·
COCCNC(=O)/C(C#N)=C/C=C/c1ccccc1	–	6.0	–	–	–	–
O=[N+]([O-])c1ccc(OCCCNCc2ccco2)cc1	–	–	–	–	·	·
O=C1CCCN1CCCNc1cc(N2CCC(N3CCOCC3)CC2)ncn1	–	8.5	–	–	–	–
CCOc1ccc(N2CCN(CCNC(=O)Nc3cccc(Cl)c3)CC2)cc1	–	5.5	–	–	–	–
COC(=O)c1cccc(NC(=O)/C(=C\c2ccco2)NC(=O)c2ccco2)c1	–	5.5	–	–	–	–
c1cc(-c2ccc3c(c2)OCO3)nc(NCCCN2CCOCC2)n1	–	–	–	–	·	·
CCC(CC)C(=O)Oc1ccc2c(=O)c(Oc3ccccc3Br)coc2c1	–	–	–	–	·	·
CCOC(=O)N1CCN(C(=O)C2CCCN(c3nn4c(=O)cc(C)nc4s3)C2)CC1 (stereo unspecified)	–	5.6	–	–	–	–
O=C(Nc1cccc(-n2cnnn2)c1)C1CCCN(Cc2ccccc2)C1 (stereo unspecified)	–	–	–	–	·	·
COc1cccc2cc(-c3cn4ccc(C)cc4n3)c(=O)oc12	–	–	–	–	·	·
COc1ccc(Cc2nnc(N/N=C/c3cccc([N+](=O)[O-])c3)[nH]c2=O)cc1OC	–	–	–	–	·	·
CCOC(=O)c1ccc(NC(=O)/C=C/c2ccc(OC)cc2)cc1	–	–	–	–	·	·
CN(C)C1NC(=O)c2cc(-c3ccccc3)sc2N1 (stereo unspecified)	–	7.0	–	–	–	–
CCOc1cc(C2CC(=O)NC3=C2C(=O)C(C(=O)OC)C(C)C3)cc(Cl)c1O (stereo unspecified)	–	8.3	–	–	–	–
O=S(=O)(c1ccc(Cl)cc1)N1CCN(Cc2ccccc2C(F)(F)F)CC1	–	–	–	–	·	·
COc1ccc(/C=C/C(=O)Nc2ccc(-c3cn[nH]c3)c(OC)c2)cc1	–	–	–	–	·	·
CC(C)(C)c1ccc(C(=O)NC(=S)Nc2cc(-c3nc4ncccc4o3)ccc2Cl)cc1	–	5.1	–	–	–	–
O=C(Cn1c(-c2ccccn2)nc2ccccc21)Nc1nc2ccccc2s1	–	6.0	–	–	–	–
SMILES	FBW7 act	GPR151 ag	TEAD-YAP inh	MITF inh	GPR151 conf act	GPR119 ag
COc1ccc(C2C(C(C)=O)=C(C)N=c3s/c(=C/c4ccccc4)c(=O)n32)cc1 (stereo unspecified)	–	8.8	–	–	–	–
COCCn1c(=NC(=O)c2ccc(OC)cc2)sc2cc([N+](=O)[O-])ccc21	–	–	–	–	·	·
CCCNc1nc(Nc2ncccn2)nc2c1ncn2C1CCCCC1	–	–	–	–	·	·
CC(C)(C)OC(=O)N/N=C/c1ccc(Br)cc1	–	–	–	–	·	·
Oc1ccc(C2CNCCc3c2cc(O)c(O)c3Cl)cc1 (stereo unspecified)	–	6.6!	–	–	–	–
CC(C)c1ccc(C2=CC(c3cccs3)n3ncnc3N2)cc1 (stereo unspecified)	–	–	–	–	·	·
O=C(c1cccc(F)c1)N1CCN(c2ccc([N+](=O)[O-])c(NCCc3ccccc3)c2)CC1	–	–	–	–	·	·
COc1ccc(CN2CCSCC2)c(OC)c1	–	–	–	–	·	·
COc1ccc(C2CC(c3ccccc3)=NN2C(=O)CSc2cccc[n+]2[O-])cc1 (stereo unspecified)	–	5.0	–	–	–	–
COc1cc(Nc2nc(-c3ccc(N4CCOCC4)nc3)nc3c2ncn3Cc2ccc(C(F)(F)F)cc2)cc(OC)c1OC	–	6.6	–	–	–	–
Cn1c(N)c(S(=O)(=O)N2CCN(c3ccccc3Cl)CC2)c(=O)n(C)c1=O	–	26	–	–	–	–
O=C1NCC2=C1C(c1ccc(Br)cc1)Nc1ccccc1N2 (stereo unspecified)	–	5.5	–	–	–	–
Cc1nc(SCC2=C(C(=O)OC(C)C)C(c3ccccc3Cl)C(C#N)=C(N)O2)c(C#N)c(C)c1C (stereo unspecified)	–	–	–	–	·	·
CC(C)OC(=O)/C(C#N)=C\c1cccs1	–	6.0	–	–	–	–
CCCOc1ccccc1C1C(C(=O)OCCOc2ccccc2)=C(C)NC2=C1C(=O)CC(C)(C)C2 (stereo unspecified)	–	–	–	–	·	·
CCc1ccc2oc3c(c(=O)c2c1)C(c1ccccn1)N(c1cc(C)on1)C3=O (stereo unspecified)	–	–	–	–	·	·
N[C@@H]1CONC1=O	–	6.7!	–	–	–	–
CCCCOc1ccc(C2=N/C(=C\OCC)C(=O)O2)cc1	–	–	–	–	·	·
Cc1nnc2n1CCN(C(=O)c1ccccc1N(C)C)CC2	–	5.2	–	–	–	–
O=C(c1n[nH]c(=O)c2ccccc12)N1CCCCCC1	–	5.6	–	–	–	–
N#Cc1ccc(NC(=O)c2nn3c(c2Br)NC(c2cccs2)CC3C(F)(F)F)cc1 (stereo unspecified)	–	–	–	–	·	·
O=C(/C=C/Nc1ccc(SC(F)F)cc1)C(F)(F)F	–	–	–	–	·	·
Cc1cccc(OCC(=O)Nc2nnc(S(=O)(=O)N3CCc4ccccc43)s2)c1	–	6.1	–	–	–	–
O=C1NC(c2ccc(F)cc2)C(C(=O)c2ccccc2)C(O)(C(F)(F)F)N1 (stereo unspecified)	–	–	–	–	·	·
Cc1nnnn1Cc1ccccc1	–	–	–	–	·	·
